Laboratory results from the OligoGym collection.

Molecular target: NUP188
Test: pooled miR-30 sensor sort-seq; sequence = guide strand
Details: shRNA
Note: reference of the scale not given here.

Row | Sequence | sensor-assay potency score (higher = more potent)
1 | TATTGATAACTGTCTGTCCTGC | -0.496
2 | TAACTCTCTCTTCCACTGCCGG | -0.922
3 | TAGGTGTCTGTGCTGTGCCGTT | -0.606
4 | TACTACATAGTATATCTCCAAG | -1.14
5 | TAGAACAGCAATGAGGTTGTTT | 0.0605
6 | TAATGCTGCAGCATCTTTCGAC | -0.404
7 | TTTTCTTGTCCAGCTCTCCAAG | -0.925
8 | TTGCTCTTTAAACATCTTGGTT | -0.993
9 | TTACACAGGGTACAAGTCCTTG | -0.672
10 | TATCGCATGAATCAGCTCCAAG | -1.05
11 | TACTCTAACAAGGAGGTGCAGC | -0.568
12 | TATTGGTCTGCCTACTACCAAA | -1.79

Molecular target: NUP214
Test: as above
Details: shRNA

Row | Sequence | sensor-assay potency score (higher = more potent)
13 | TTTGTTGGACACAGCAAGCAGA | -0.715
14 | TTTTGTTGGGATCATCTCCGGG | -0.302
15 | TAATCTGATCACTTTGTCGAGC | -0.175
16 | TAAAGTTCACAAATATCTCTGG | 0.255
17 | TAGAACATCATTCACATCTTGG | -0.0154
18 | TTATCAACTATTTTGTTGGGAT | 0.33
19 | TTGACTTTGACAGCAGAGGTTG | -0.446
20 | TTTGTTGGGATCATCTCCGGGT | -0.0183
21 | TAACTCTTCCAACTCCTTCTGA | -0.0589
22 | TTTAGTAGGAAAAATCTGCAAG | -0.492
23 | TAATGATGCTGTCTCTCCGTGC | -0.651
24 | TTTATCAACTATTTTGTTGGGA | 1.13
